PubChem BioAssay
Active and inactive are the calls of the source. Unless noted, how the calls were made is not given here.

Key:
[1] = compound effects on lung adenocarcinoma cell viability – A549, calcein-AM fluorescence, 48 h, basal, profiling panel (AID 1162); conditions: higher = more signal; further: test concentration not given here
[2] = compound effects on differentiated 3T3-L1 adipocyte viability – cell-based, 3T3-L1 adipocytes, calcein-AM fluorescence, 48 h, basal, profiling panel (AID 1163); conditions: 3T3-L1 adipocytes viability, higher = more signal; further: test concentration not given here
[3] = compound effects on hepatocellular carcinoma cell viability – HepG2, calcein-AM fluorescence, 48 h, basal, profiling panel (AID 1164); conditions: higher = more signal; further: test concentration not given here
[4] = compound effects on multiple myeloma cell viability – MM1S, calcein-AM fluorescence, 48 h, basal, profiling panel (AID 1165); conditions: higher = more signal; further: test concentration not given here
[5] = calcein-AM signal in unstimulated myeloma cells – cell-based, calcein-AM fluorescence, 48 h, PK04 Diversity Set, profiling panel (AID 1166); conditions: RPMI8226 myeloma viability, higher = more signal;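 further: cells grown under basal conditions without added stimulus; test concentration not given here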
[6] = JC-1 mitochondrial signal, unstimulated HepG2 cells – cell-based, JC-1 fluorescence, 24 h, 100 nL compound, profiling panel (AID 1167); conditions: HepG2 mitochondrial potential, higher = more signal; further: test concentration not given here
[7] = JC-1 mitochondrial signal, unstimulated adipocytes – cell-based, JC-1 fluorescence, 3T3-L1 adipocytes, 24 h, 100 nL compound, profiling panel (AID 1168); conditions: JC-1 mitochondrial fluorescence, higher = more signal, called active from +8 up or from −8 down; further: test concentration not given here
[8] = JC-1 mitochondrial signal, unstimulated myeloma cells – cell-based, JC-1 fluorescence, RPMI8226, 24 h, 100 nL compound, profiling panel (AID 1169); conditions: JC-1 mitochondrial potential fluorescence, higher = more signal; further: test concentration not given here
[9] = JC-1 mitochondrial signal, unstimulated MM1S myeloma – cell-based, JC-1 fluorescence, 24 h, 100 nL compound, profiling panel (AID 1170); conditions: MM1S mitochondrial potential, higher = more signal; further: test concentration not given here
[10] = resazurin metabolic signal in A549 cells – cell-based, resazurin fluorescence, 24 h, PK04 Diversity Set, profiling panel (AID 1171); conditions: A549 viability, higher = more signal, called active from +8 up or from −8 down; further: test concentration not given here
[11] = resazurin metabolic signal in HepG2 cells – cell-based, resazurin fluorescence, 24 h, PK04 Diversity Set, profiling panel (AID 1172); conditions: HepG2 viability, higher = more signal; further: test concentration not given here
[12] = budding yeast growth changes without added modifier – OD600, strain BY4716, 24 h, basal condition, primary screen (AID 1173); conditions: S. cerevisiae BY4716 growth, OD600, 24 h; higher = more signal, called active from +8 up or from −8 down
[13] = viability profiling in MM1S myeloma cells – cell-based, resazurin fluorescence, basal, 24 h, PK04 Diversity Set, profiling panel (AID 1174); conditions: higher = more signal, called active from +8 up or from −8 down; further: test concentration not given here
[14] = target: Dihydroorotate dehydrogenase (quinone), mitochondrial (Plasmodium falciparum (isolate 3D7)) (UniProt Q08210); assay: inhibition of P. falciparum DHODH – biochemical, C-terminal His tag, absorbance 600 nm, primary screen (AID 1175); conditions: PfDHODH enzyme, DCIP absorbance 600 nm; higher = more signal, called active from +8 up or from −8 down;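 further: recombinant parasite enzyme with a five histidine tag at its C terminus; test concentration not given here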
Chain of Dihydroorotate dehydrogenase (quinone), mitochondrial (Plasmodium falciparum (isolate 3D7)) (Q08210 whole entry, looked up): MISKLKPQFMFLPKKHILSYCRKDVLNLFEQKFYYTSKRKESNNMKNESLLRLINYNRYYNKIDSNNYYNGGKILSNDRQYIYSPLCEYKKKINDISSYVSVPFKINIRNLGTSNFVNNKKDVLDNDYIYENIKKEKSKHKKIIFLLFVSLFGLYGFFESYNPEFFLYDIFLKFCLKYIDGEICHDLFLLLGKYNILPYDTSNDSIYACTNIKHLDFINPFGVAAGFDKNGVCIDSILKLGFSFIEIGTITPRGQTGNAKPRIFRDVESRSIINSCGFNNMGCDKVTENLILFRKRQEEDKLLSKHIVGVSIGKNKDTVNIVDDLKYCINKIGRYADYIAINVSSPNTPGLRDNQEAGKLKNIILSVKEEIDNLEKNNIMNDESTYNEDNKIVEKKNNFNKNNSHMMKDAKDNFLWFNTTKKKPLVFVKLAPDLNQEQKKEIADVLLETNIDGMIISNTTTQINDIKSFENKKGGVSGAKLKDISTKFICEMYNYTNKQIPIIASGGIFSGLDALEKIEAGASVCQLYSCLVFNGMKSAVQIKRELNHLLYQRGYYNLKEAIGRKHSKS

[15] = inhibition of PAO1 biofilm formation – strain PAO1, LB-PBS medium, absorbance 600 nm, primary screen (AID 1176); further: test concentration not given here; conditions: P. aeruginosa PAO1 growth/biofilm, A600, 12 h; higher = more signal
[16] = growth modulation of vineyard yeast isolate – strain RM11-1a, OD600, basal, 24 h, primary screen (AID 1177);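 further: cultures grown under basal conditions with no added stressor; test concentration not given here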; conditions: S. cerevisiae RM11-1a growth, OD600, 24 h; higher = more signal, called active from +8 up or from −8 down
[17] = growth of efflux-deficient E. coli DRC39 – strain DRC39, OD650, 24 h, E. coli filamentation inducers, primary screen (AID 1178);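 further: growth measured as culture turbidity by optical density at 650 nm; test concentration not given here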; conditions: E. coli DRC39 acrAB, higher = more signal, called active from +8 up or from −8 down
[18] = growth of efflux-deficient E. coli DRC39 – strain DRC39, OD650, 48 h, E. coli filamentation inducers, primary screen (AID 1179);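 further: screen aims at cell division blockers that make cells filament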; conditions: E. coli DRC39 delta-acrAB growth, higher = more signal, called active from +8 up or from −8 down
[19] = viability profiling in RPMI8226 myeloma cells – cell-based, resazurin fluorescence, basal, 24 h, PK04 Diversity Set, profiling panel (AID 1180); conditions: higher = more signal;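 further: RPMI8826 multiple myeloma cell line at 5000 cells per well; test concentration not given here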
[20] = target: E3 ubiquitin-protein ligase XIAP (Homo sapiens) (UniProt P98170); assay: small molecules binding XIAP protein – biophysical, small-molecule microarray, fluorescence 635 nm, primary screen (AID 1181); conditions: higher = more signal;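 further: score merges 667 nm emission and signal to noise over triplicate slides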
Chain of E3 ubiquitin-protein ligase XIAP (Homo sapiens) (P98170 whole entry, looked up): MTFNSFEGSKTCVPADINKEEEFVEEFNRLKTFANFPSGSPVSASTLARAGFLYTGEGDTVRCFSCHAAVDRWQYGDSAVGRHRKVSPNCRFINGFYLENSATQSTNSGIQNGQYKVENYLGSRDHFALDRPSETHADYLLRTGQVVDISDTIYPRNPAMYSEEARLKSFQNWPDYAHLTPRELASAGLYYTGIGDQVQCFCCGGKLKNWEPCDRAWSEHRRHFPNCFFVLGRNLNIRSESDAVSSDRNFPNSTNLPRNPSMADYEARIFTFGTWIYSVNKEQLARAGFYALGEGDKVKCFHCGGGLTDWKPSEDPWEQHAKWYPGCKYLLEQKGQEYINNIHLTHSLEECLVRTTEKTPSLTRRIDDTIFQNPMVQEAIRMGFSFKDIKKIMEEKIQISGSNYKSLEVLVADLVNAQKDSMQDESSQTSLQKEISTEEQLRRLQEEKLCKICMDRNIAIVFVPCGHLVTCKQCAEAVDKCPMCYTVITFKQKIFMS

Row | SMILES | z-score [1] | z-score [2] | z-score [3] | z-score [4] | z-score [5] | z-score [6] | z-score [7] | z-score [8] | z-score [9] | z-score [10] | z-score [11] | z-score [12] | z-score [13] | composite z-score [14] | z-score [15] | z-score [16] | z-score [17] | z-score [18] | z-score [19] | composite z-score [20]
1 | COc1ccc(C(O)C2C=CC3C(=O)N(c4ccccc4)C(=O)C3N2Nc2ccc([N+](=O)[O-])cc2)cc1 (stereo not given) | -0.27 | -1.06 | 0.168 | -0.495 | 0.0223 | -0.378 | -1.52 (inactive) | 0.0302 | -0.909 | 0.0404 (inactive) | -0.724 | 0.402 (inactive) | -0.754 (inactive) | -0.0727 (inactive) | 0.837 (inactive) | 0.613 (inactive) | -1.2 (inactive) | -0.996 (inactive) | -0.502 | 0.21
2 | NCCCCCCNC(=O)[C@@H]1C[C@@H]2C(=O)N[C@@H](CCCCN)C(=O)N2[C@@H]1c1cccc(OCCO)c1 | 0.892 | -0.452 | 0.514 | 0.835 | 0.986 | 0.0199 | 0.759 (inactive) | -0.639 | -0.451 | 0.551 (inactive) | 1.1 | 0.0813 (inactive) | 0.193 (inactive) | 0.169 (inactive) | -0.931 (inactive) | 0.58 (inactive) | 0.398 (inactive) | 0.756 (inactive) | 0.685 | 2.72
3 | [N-]=[N+]=Nc1ccccc1[C@H]1OC(c2ccc(OCCCO)cc2)=N[C@@]1(Cc1ccccc1)C(=O)N1CCCCC1 | -0.127 | -0.019 | -0.683 | -3.09 | -3.83 | -0.251 | 1.44 (inactive) | -1.15 | -2.77 | -2.29 (inactive) | -1.16 | -0.722 (inactive) | -3.61 (inactive) | -0.827 (inactive) | 0.603 (inactive) | 1.97 (inactive) | 0.359 (inactive) | 0.617 (inactive) | -4.52 | 0.0197
4 | COc1ccc([Si](C)(C)[C@@H]2[C@@H](CCO)O[C@]3(C(=O)N(Cc4ccc(N5CCCCC5=O)cc4)c4ccccc43)[C@H]2C)cc1 | 0.108 | -0.686 | -0.347 | -2.8 | -3.05 | 0.714 | 1.25 (inactive) | 0.88 | 0.572 | -1.78 (inactive) | -0.723 | -0.173 (inactive) | -0.75 (inactive) | -3.05 (inactive) | 1.45 (inactive) | 2.69 (inactive) | 1.99 (inactive) | 1.14 (inactive) | -2.24 | -0.184
5 | COc1cc2c(cc1OC)CN(C(=O)[C@@H]1[C@H]3C(=O)O[C@H](c4ccccc4)[C@H](c4ccccc4)N3[C@H](c3ccc(OCCO)cc3)[C@@]13C(=O)Nc1ccc(C#CC4(O)CCCCCC4)cc13)CC2 | 2.93 | 1.72 | 0.988 | -0.0788 | 0.792 | -0.555 | 0.601 (inactive) | -0.831 | -1.3 | 0.36 (inactive) | 0.61 | -0.257 (inactive) | 0.341 (inactive) | -1.3 (inactive) | 4.2 (inactive) | 2.82 (inactive) | 0.312 (inactive) | 0.854 (inactive) | -0.221 | -0.0382
6 | COC(=O)[C@@]1(Cc2ccc(OC)cc2)[C@H]2c3cc(C(=O)N4CCCC4)n(Cc4cccc5ccccc45)c3C[C@H]2CN1C(=O)c1ccccc1 | -0.249 | -0.305 | 1.39 | -0.47 | -0.718 | 2.15 | -0.198 (inactive) | -0.427 | -1.26 | -0.506 (inactive) | -0.18 | 1.07 (inactive) | -0.619 (inactive) | 0.237 (inactive) | -0.362 (inactive) | 1.08 (inactive) | 0.24 (inactive) | 0.277 (inactive) | 0.0686 | 0.5
7 | [N-]=[N+]=NCc1ccccc1C[C@@]1(C(=O)N2CCCCC2)N=C(c2ccc(OCCCO)cc2)O[C@@H]1c1ccccc1 | -1.26 | -0.813 | -2.13 | -3.11 | -4.35 | 0.622 | -0.209 (inactive) | -1.28 | -2.34 | -0.949 (inactive) | -0.876 | -0.59 (inactive) | -5.49 (inactive) | 1.53 (inactive) | 0.137 (inactive) | 1.95 (inactive) | 0.297 (inactive) | 0.696 (inactive) | -4.9 | -0.279
8 | C=C(COC)/C(=C/C[C@H](OC(C)=O)c1ccc(OCCO)cc1)c1cc(C(=O)OC)ccc1OC | 1.82 | 0.852 | 0.883 | -1.01 | 0.598 | 2.6 | 1.57 (inactive) | 0.0179 | -0.444 | 1.47 (inactive) | 1.26 | 0.147 (inactive) | 0.901 (inactive) | -2.16 (inactive) | 0.838 (inactive) | -0.957 (inactive) | 1.94 (inactive) | 1.37 (inactive) | 1.46 | -0.345
9 | CN(C)C(=O)[C@@]1(CCS(=O)(=O)c2ccccc2)N=C(c2ccc(OCCCO)cc2)O[C@H]1c1ccccc1 | 0.0979 | 0.171 | 0.568 | -0.215 | -2.01 | -0.104 | -0.268 (inactive) | 0.331 | 0.0134 | -0.124 (inactive) | 0.29 | 0.26 (inactive) | -0.236 (inactive) | -0.431 (inactive) | -0.372 (inactive) | -0.0905 (inactive) | -1.47 (inactive) | -0.732 (inactive) | -0.22 | -0.0866
10 | O=C1O[C@H](c2ccccc2)[C@H](c2ccccc2)N2[C@H]1[C@@H](C(=O)Nc1nc3ccccc3s1)[C@]1(C(=O)Nc3ccc(C#CC4(O)CCCCCC4)cc31)[C@H]2c1ccccc1OCCO | -0.744 | 0.248 | -1.54 | -3.44 | -4.15 | -2.82 | 2.18 (inactive) | -0.951 | -1.5 | -2.21 (inactive) | 0.162 | 1.49 (inactive) | -3.4 (inactive) | -1.28 (inactive) | 3.52 (inactive) | 2.74 (inactive) | -0.295 (inactive) | -0.508 (inactive) | -5.13 | 0.25
11 | O=C1O[C@@H](c2ccccc2)[C@@H](c2ccccc2)N2[C@@H](c3ccc(O)cc3)[C@]3(C(=O)Nc4ccc(C#CC5=CCCCC5)cc43)[C@@H](C(=O)NC[C@H](O)c3ccccc3)[C@H]12 | 0.0793 | 0.294 | -1.86 | -3.33 | -4.54 | -2.26 | 1.33 (inactive) | -1.06 | -1.1 | -1.49 (inactive) | -0.705 | -0.593 (inactive) | -3.09 (inactive) | -0.609 (inactive) | 1.6 (inactive) | 2.43 (inactive) | 0.0087 (inactive) | 0.939 (inactive) | -6.69 | -0.0397
12 | O=C1c2ccccc2[C@](Cc2ccccc2I)(C(=O)NCC(F)(F)F)[C@H](c2ccc(CO)cc2)N1C1CCCCC1 | 1.77 | 0.515 | 1.02 | -1.75 | -3.92 | 1.3 | 0.238 (inactive) | -0.434 | 0.23 | -0.0818 (inactive) | -0.46 | -0.754 (inactive) | 0.247 (inactive) | -1.11 (inactive) | 0.127 (inactive) | 0.234 (inactive) | 0.739 (inactive) | 0.743 (inactive) | -0.581 | 0.129
13 | C=CC[C@@]1(C(=O)N2CCOCC2)N=C(c2ccc(OCCCO)cc2)O[C@@H]1c1ccccc1CN=[N+]=[N-] | 1.42 | 0.563 | 1.09 | -0.909 | -0.697 | 1.97 | -0.212 (inactive) | -0.838 | -0.845 | 0.278 (inactive) | 0.0491 | 0.0155 (inactive) | 0.118 (inactive) | 0.159 (inactive) | 0.137 (inactive) | -0.109 (inactive) | -0.0245 (inactive) | 0.443 (inactive) | -0.052 | 0.184
14 | COc1ccc([Si](C)(C)[C@@H]2[C@@H](CC(=O)N(CCO)Cc3ccccc3)O[C@]3(C(=O)N(Cc4cccc(N5C(=O)c6cccc7cccc5c67)c4)c4ccccc43)[C@H]2C)cc1 | -1.32 | 1.43 | -1.12 | -1.48 | -3.72 | 0.641 | 2.03 (inactive) | -1.02 | -1.4 | -0.999 (inactive) | -0.47 | -0.304 (inactive) | -1.6 (inactive) | -1.29 (inactive) | 1.25 (inactive) | 0.323 (inactive) | 1.75 (inactive) | 1.51 (inactive) | -1.27 | -0.124
